Survival data for 60 molecules are collected here from PubChem BioAssay AID463173 (ICCB-Longwood Screening Facility, Harvard Medical School, 2010).

SMILES strings stand for the structures. Out of some 52,000 compounds screened, about 4,300 (8.3%) were called active. The entries come from a sample that favours actives as a whole. A number with no mark means an inactive call. No stated cut-off is given here; in the data, active means survival mostly below about 52% (no sharp cut-off); inactive means mostly above about 56%.

The assay concerns DeltatarO mutant. In words: growth inhibition of S. aureus wild type versus tarO mutant, primary screen, teichoic acid synthesis inhibitors, RN4220, OD600 (AID 463173). The settings on record: OD600, 18 h, stronger effect = lower value, screened at 18.75 µg/mL (by protocol).
For the molecule `O=C1COc2ccccc2N1Cc1ccc(OC(F)(F)F)cc1`, the survival is 86%.
In the case of `Cn1c(=O)n(C)c2cc(CNCc3ccccc3)ccc21` it was 88%; in that of `Cc1ccc(CSc2oc(-c3ccco3)nc2S(=O)(=O)c2ccc(C)cc2)cc1`, 62%; in that of `O=C(Cn1c(=O)sc2ccccc21)OCc1ccccc1`, 83%.
In the case of `CCc1nn(CC(=O)NCc2ccccc2Cl)c(=O)c2cc3ccccc3n12` it was 62%; in that of `Cc1cc(-c2nc3ncccc3o2)ccc1NC(=O)c1ccc(Cl)cc1`, 76%.
In the case of `O=C(CSc1ncc2c(n1)-c1ccccc1N(Cc1ccc(Cl)cc1)S2(=O)=O)c1ccccc1` it was 144%; in that of `CCc1ccc(Cc2cnc(NC(=O)c3ccc4c(c3)CC(c3ccccc3)OC4=O)s2)cc1` (stereo not given), 51%.
`COC(=O)CC1Oc2ccc(Cl)cc2-n2cc(-c3ccc(F)cc3)nc21` (stereo not given): the survival is 90%.
As to `O=C(CSc1ncc(CO)n1Cc1ccc(F)cc1)NCc1ccco1`, the survival is 126%.
Then `Cc1cccc(Nc2cc(C)nc3nc(-c4ccccc4)nn23)c1`, with 95%; and `O=C(NCCCN1CCCCC1)c1cc(Sc2ccc(Cl)cc2)nc2ccccc12`, with 17% (active); and `COc1cccc(-c2ccc3c(N)c(C(=O)c4ccc(F)cc4)sc3n2)c1`, with 17% (active).
Then `COc1ccc(CC(NC(C)=O)C(=O)NC2CCN(c3nc(OC)nc(OC)n3)CC2)cc1` (stereo not given), with 88%.
`CCN(CC)S(=O)(=O)c1ccc2c(c1)N(CC(=O)NCCCN1CCN(c3cc(Cl)ccc3C)CC1)C(=O)CO2`: the survival is 53%.
In the case of `CCc1nn2c(=O)cc(COC(=O)C(CC)c3ccccc3)nc2s1` (stereo not given) it was 92%.
Then `Cc1nc(Nc2ccc(Cl)cc2)cc(-c2ccccc2)n1`, with -4% (active); and `CCOc1ccc(NC(=O)CCNS(=O)(=O)c2ccc3c(c2)CCCC(=O)N3)cc1`, with 66%; and `O=S(=O)(NCC(c1cccs1)S(=O)(=O)c1ccccc1)c1ccc(F)c(C(F)(F)F)c1` (stereo not given), with 92%.
In the case of `COC(=O)c1sc2nc3ccccc3cc2c1N` it was 93%; in that of `O=C(NCc1cccn1Cc1ccccc1)Nc1ccc(Br)cc1F`, 66%; in that of `COc1ccc(Cn2ccnc2SCC(=O)NCc2ccco2)cc1`, 75%.
For `COc1cccc(-c2cc(C(F)(F)F)n3nc(C)c(-c4ccccc4)c3n2)c1`, the survival was 79%.
Turning to `Clc1cccc(-n2ncc3c(N4CCC(Cc5ccccc5)CC4)ncnc32)c1`, the survival is 83%.
In the case of `Cc1ccc2[nH]cc(C(c3ccccc3)c3ccc(Cl)s3)c2c1` (stereo not given) it was 10% (active).
Then `CCOc1ccc(-c2nonc2NC(=O)c2oc3ccc(F)cc3c2C)cc1`, with 117%; and `CCc1cc2c(cc3c(=O)n(CC(=O)N4CCCCC4)nc(CC)n32)s1`, with 77%.
Then `Cc1ccc(CNS(=O)(=O)c2cc3[nH]c(=O)c(=O)[nH]c3cc2C)cc1`, with 47% (active); and `CCCCOc1cccc(C(=O)N(Cc2sccc2C)C2CCS(=O)(=O)C2)c1` (stereo not given), with 73%.
For `COc1ccccc1C(=O)Nc1cc2c(cc1N1CCOCC1)n(C)c(=O)n2C`, the survival was 136%.
Then `Cc1cc(NC(=O)CCc2nc3cccnc3n2Cc2cccs2)ccc1Br`, with 50%.
Consider `CCOC(=O)c1cnc2c(C)c(C)ccc2c1NCCCCCO`, for which the survival is 84%.
In the case of `O=C(CC1N=C2c3ccccc3N=C(SCc3ccc(F)cc3)N2C1=O)NCCc1ccccc1` (stereo not given) it was 85%; in that of `CCc1cccc(-n2c(C)nc3c(cnn3-c3ccc(Cl)cc3)c2=O)c1`, -1% (active); in that of `COc1ccc(CNC(=O)c2c3c(nc4ccccc24)C(=O)N(C2CCCCC2)C3)cc1`, 83%.
For the molecule `CCOc1ccc(CNC(=O)Cn2c(=O)c3cccn3c3ccc(F)cc32)cc1`, the survival is 80%.
In the case of `Cc1ccccc1CNC(=O)Cn1c(=O)c2cccn2c2cccnc21` it was 76%.
In the case of `COc1ccccc1NC(=O)c1ccc2[nH]c(C)cc(=O)c2c1` it was 77%; in that of `Cc1cc(C(=O)Nc2cccc(OC(C)C)c2)c(C)o1`, 105%.
Then `O=C(Nc1ccc(F)cc1)C1CCN(c2nc3ccccc3n3cccc23)CC1`, with 75%; and `COc1ccc(CN2CCc3c(c(=O)n4ncc(C(=O)N5CCN(c6ccccc6F)CC5)c4n3C)C2)cc1`, with 88%; and `COc1cccc(-c2noc(C3CCCN(S(=O)(=O)c4ccccc4F)C3)n2)c1` (stereo not given), with 65%.
For the molecule `Cc1ccccc1NC(=O)c1c(C)oc2ccc(O)c(CN3CCCC3)c12`, the survival is 80%.
Then `Cc1cccc(C2C=C(c3ccc(C)c(C)c3)Nc3nnnn32)c1` (stereo not given), with 6% (active); and `CCCCn1c(NCc2ccc(OC)cc2O)nc2ccccc21`, with 66%; and `Cn1c(/C(C#N)=C/c2ccc(C(F)(F)F)cc2)nc2ccccc21`, with 103%.
Then `COc1ccc2nc(NC(=O)c3cc(=O)c4ccccc4o3)sc2c1`, with 50%; and `CC(=O)c1ccc(N2CCN(C(=O)c3ccc(Cn4c(=O)[nH]c5ccccc5c4=O)cc3)CC2)cc1`, with 100%.
Then `O=C(Nc1ccc(F)cc1)Nc1ccc2snnc2c1`, with 19% (active); and `O=C(CS(=O)(=O)c1nc(-c2ccc(Cl)cc2)cn1-c1ccccc1)Nc1ccc(F)cc1F`, with 50% (active).
For `CCOC(=O)C1CCN(C(=O)Cc2cccc3ccccc23)CC1`, the survival was 82%.
Then `Cc1cccc(CS(=O)(=O)Cc2ccc(C(=O)NCc3ccccc3)o2)c1`, with 124%; and `Cc1ccc(NC(=O)C2CCN(S(=O)(=O)c3c(C)noc3C)CC2)cc1C`, with 91%; and `O=C(Nc1nnc(C(F)(F)F)s1)c1ccccc1`, with 24% (active).
Then `CC(C)(C)C1CCc2c(sc(NC(=O)c3ccco3)c2C(=O)Nc2ccccc2Cl)C1` (stereo not given), with 135%.
Then `CCOCCc1nn2c(=O)cc(COC(=O)c3cccc(C)c3)nc2s1`, with -5% (active).
In the case of `COc1ccc(CCNC(=O)CSc2n[nH]c(-c3ccccc3Cl)n2)cc1OC`, the survival is 101%.
In the case of `O=C(NCCCc1nc2ccccc2n1Cc1ccccc1Cl)c1ccco1` it was 66%.
Turning to `O=C(CCn1c(=O)c2cccn2c2cccnc21)N1CCN(c2cccc(C(F)(F)F)c2)CC1`, the survival was 39% (active).
Then `CCOc1ccc(N(C(=O)c2ccc(C)cc2)S(=O)(=O)c2ccc3c(c2)n(C)c(=O)n3C)cc1`, with 45%.
